Bioassay records: PubChem BioAssay, National Center for Advancing Translational Sciences (NCATS)
Only some compounds are listed: those with a hit (about 3.8% of all), similar ones and a draw of the others.
FH mod: Identification of activators of human fumarate hydratase by quantitative high-throughput screening; 54,000 compounds, 0.22% hits; AID 1347055, 2019; FH coupled MDH/diaphorase resazurin fluorescence, 15 min; Fumarate hydratase, mitochondrial (Homo sapiens), P07954; Potency, µM (doses to about 79.9 µM), without a hit: top-dose activity change, negative = inhibition, hits mostly inhibitors; further: potency means the concentration at half of the fitted maximal effect; on the % scale 0 is the no-effect control and ±100 the full control effect; the screen sought activators but most active calls are inhibition curves; nearly all actives have a fitted effect of over 45% in size
SKOV3 invasion: inhibitors of ovarian cancer cell adhesion and invasion in omental model; AID 1963576; 46,000 compounds, 0.1% hits; SKOV3ip1-GFP adhesion/invasion on 3D omental model, fluorescence; Potency, µM (doses to about 45.8 µM), inactives show at the highest dose activity change, negative = inhibition, most hits filed as inhibitors;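 further: potency means the concentration at half of the fitted maximal effect; plate controls were DMSO wells for no effect and tomatine positive control wells for full effect; nearly all actives have a fitted effect of over 65% in size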
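Primary human omental fibroblast/mesothelial 3D culture pre-formed 48 h. SKOV3ip1-GFP cells added with compounds (0.36-46 umol/L), incubated 2 h RT/16 h 37 C, fixed; GFP cells quantified at 488/509 nm.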
GPR32 ag: activates human resolvin D1 receptor GPR32. CHO-K1 GPR32 beta-arrestin PathHunter luminescence, 90 min; zero percent set by DMSO-only wells. AID 1346428. O75388. activation, % at 76.9 µM. 48,000 compounds, 2.5% hits;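 active means activation of at least 60% and not above a set upper limit, about 1 call in 100 departs from these limits; inconclusive means activation of 40% to 60%, or above that upper limit; inactive means activation under 40%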; further: 0% is about no effect
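CHO-K1 cells stably expressing ProLink-tagged GPR32 and Enzyme Activator-tagged beta-arrestin were seeded at 2,500 cells/well overnight, exposed to compounds for 90 min at 37 °C, then read by beta-Gal complementation chemiluminescence after 1 h detection reagent.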
NTMT1 inhibitor: NTMT1 methyltransferase inhibition. 59,000 compounds, 2.5% hits. NTMT1 MTase-Glo SAH luminescence, purified enzyme. Q9BV86. AID 1645870. Potency, µM (highest dose often 114 µM), without a hit: top-dose activity change, negative = inhibition, usual class: inhibitors;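 further: potency means the concentration at half of the fitted maximal effect; plate controls were DMSO vehicle for no effect and no enzyme for full effect; nearly all actives have a fitted effect of over 65% in size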
Target sequence (Q9BV86 whole entry, looked up): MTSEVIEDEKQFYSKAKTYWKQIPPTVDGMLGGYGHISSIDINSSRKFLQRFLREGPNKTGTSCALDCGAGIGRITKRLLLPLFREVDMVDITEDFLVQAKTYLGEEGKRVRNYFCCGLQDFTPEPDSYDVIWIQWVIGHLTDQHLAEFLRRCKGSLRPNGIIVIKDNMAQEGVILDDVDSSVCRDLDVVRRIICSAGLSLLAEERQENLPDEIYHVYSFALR
The depositor's hits bear a star; ! = a repeat was not active; [ ] = another dose, or the depositor's remark. Unless noted, the call rests on the fitted dose curve; in most records, active means well fitted curve in the direction sought with a large enough effect; inconclusive means small, poorly fitted or top-dose-only effect, or another doubt; inactive means no such curve, though single readings can be large; an effect the other way counts as inactive or inconclusive.

CCn1c(=O)c2cc(C(=O)NCCCN(C)Cc3ccccc3)sc2c2ccccc21 was read as FH mod inconclusive, SKOV3 invasion inactive, GPR32 ag 38.4 and NTMT1 inhibitor inconclusive.
Screening CCCS(=O)(=O)c1ncc(Cl)c(C(=O)N(Cc2ccccc2)Cc2ccco2)n1 returned FH mod -18.8%, SKOV3 invasion 2.24µM*, GPR32 ag -15.6 and NTMT1 inhibitor -9.2%.
`Cc1ccc2c(c1)N(C(=O)N1CCC(C(=O)NCc3ccco3)CC1)CC(C)O2` (stereo not drawn) gave FH mod -10.6%, SKOV3 invasion 30.5%, GPR32 ag -4.9 and NTMT1 inhibitor -0.5%.
For CCCC(=O)Nc1cccc(-c2cn3c(C)csc3n2)c1 the results were FH mod -3.3%, SKOV3 invasion inactive, GPR32 ag -12.7 and NTMT1 inhibitor 5.2%.
`O=C(NCc1ccc(Cl)cc1)C1CCN(S(=O)(=O)c2ccccc2)CC1` gave FH mod 0.3%, SKOV3 invasion 10.2%, GPR32 ag -7.5 and NTMT1 inhibitor -13.5%.
`CC(C)C(=O)Nc1cccc(C(F)(F)F)c1` gave FH mod -7.9%[53.3 µM], GPR32 ag 60.7* and NTMT1 inhibitor -8.3%[57.5 µM].
O=C(NCc1ccccc1)c1ccc(NC(=O)N2CCSc3ncccc32)cc1 was read as FH mod -7.1%, SKOV3 invasion -3.6%, GPR32 ag -8.9 and NTMT1 inhibitor 89.1µM*.
NS(=O)(=O)OC[C@@H]1C[C@@H](n2ccc3c(N[C@H]4CCc5ccccc54)ncnc32)C[C@@H]1O was read as FH mod 0.7% and NTMT1 inhibitor 39.8µM*!.
`Cc1cc(=O)oc2cc(OCC(=O)Nc3ccc(O)c(C(=O)O)c3)ccc12` gave FH mod -20.8%, SKOV3 invasion -7.3%, GPR32 ag -0.2 and NTMT1 inhibitor 10.9%.
CCOC(=O)C1=C(C)NC(C)=C(C(=O)OC)C1c1cccc(Cl)c1Cl (stereo not drawn) was read as FH mod inconclusive, GPR32 ag 109.5*! and NTMT1 inhibitor 37.6%[57.5 µM].
For CCOc1ccc(CCNc2nc3ccccc3n3c(C)nnc23)cc1OCC the results were FH mod -8.2%, SKOV3 invasion -14.7%, GPR32 ag -3.5 and NTMT1 inhibitor 5.4%.
For CCN(CC)CCCNC(=O)Cn1nc(N2CCN(c3ccccc3OC)CC2)ccc1=O the results were FH mod -0.8%, SKOV3 invasion 0.4%, GPR32 ag -0.7 and NTMT1 inhibitor 1.7%.
For COc1ccc(NC(=O)C2CCCN(S(=O)(=O)c3cccs3)C2)cc1 (stereo not drawn) the results were FH mod -2.7%, SKOV3 invasion inactive, GPR32 ag 7.8 and NTMT1 inhibitor 15.4%.
For COCCn1ccc2c(OCC(=O)Nc3cccc(OC)c3)cccc2c1=O the results were FH mod -7.1%, SKOV3 invasion -7.9%, GPR32 ag 72.7* and NTMT1 inhibitor -1.2%.
For COc1ccccc1NC(=O)CSc1ncc(CO)n1Cc1ccc(F)cc1 the results were FH mod 2.5%, SKOV3 invasion inconclusive, GPR32 ag 65.3* and NTMT1 inhibitor inconclusive.
`CC(=O)Nc1ccc(NC(=O)CN(C)S(=O)(=O)c2ccc3c(c2)CCCC(=O)N3)cc1` gave FH mod -1.1%, SKOV3 invasion inactive, GPR32 ag 18.6 and NTMT1 inhibitor 4.8%.
`CCCNS(=O)(=O)Nc1ncnc(OCCOc2ncc(Br)cn2)c1-c1ccc(Br)cc1` gave FH mod -2.7%[53.3 µM], SKOV3 invasion -13.2% and NTMT1 inhibitor 8.57µM*!.
`O=C(CSc1nc(Nc2ccccc2)c2ccccc2n1)c1ccc(Cl)cc1` gave FH mod 0.8%, SKOV3 invasion inactive, GPR32 ag 108.1* and NTMT1 inhibitor 7.6%.
For Cc1cc(C)c(NC(=O)C(C)n2nnc3sc4c(c3c2=O)CCCC4)c(C)c1 (stereo not drawn) the results were FH mod -0.2%, SKOV3 invasion 2.4%, GPR32 ag -9.0 and NTMT1 inhibitor 16.0%.
